# The supplement of paper PMC8728848
# Only a selection was taken, and the strongest signals are over-represented in it overall.
# B1: HBHA-Rv (Mycobacterium tuberculosum), P0A5P6 (protein)
# chain: MAENSNIDDIKAPLLAALGAADLALATVNELITNLRERAEETRTDTRSRVEESRARLTKLQEDLPEQLTELREKFTAEELRKAAEGYLEAATSRYNELVERGEAALERLRSQQSFEEVSARAEGYVDQAVELTQEALGTVASQTRAVGERAAKLVGIELPKKAAPAKKAAPAKKAAPAKKAAAKKAPAKKAAAKKVTQK
# How the values were obtained:
# Test in all cases: glycan array binding signal (z-score within array); higher = stronger binding
# Conditions in all cases: glycan notation: IUPAC condensed, linker removed
# Gal3S6S(b1-4)GlcNAc6S = molecular target: Gal3S6S(b1-4)GlcNAc6S
# In short: (§1)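 Glycan array data came from 3228 arrays in the Consortium for Functional Glycomics database, and only arrays with an available protein sequence were kept. Glycan names were put into IUPAC-condensed notation, and columns mapping to the same glycan were averaged. The binding signal is a within-array Z-score, averaged across arrays of one protein sequence run at different concentrations or buffers and across linkers. A negative Z-score can be read as non-binding.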
# Gal6S(b1-4)Glc = molecular target: Gal6S(b1-4)Glc
# In short: as §1
# Gal6S(b1-4)GlcNAc6S = molecular target: Gal6S(b1-4)GlcNAc6S
# In short: as §1
# Glc(b1-6)Glc = molecular target: Glc(b1-6)Glc
# In short: as §1
# [1] = molecular target: GlcNAc(b1-2)[GlcNAc(b1-6)]Man(a1-6)[GlcNAc(b1-4)][GlcNAc(b1-2)Man(a1-3)]Man(b1-4)GlcNAc(b1-4)GlcNAc
# In short: as §1
# [2] = molecular target: GlcNAc(b1-3)Gal(b1-4)GlcNAc(b1-2)Man(a1-3)[GlcNAc(b1-3)Gal(b1-4)GlcNAc(b1-2)Man(a1-6)]Man(b1-4)GlcNAc(b1-4)GlcNAc
# In short: as §1
# [3] = molecular target: GlcNAc(b1-3)Gal(b1-4)GlcNAc(b1-2)Man(a1-3)[GlcNAc(b1-3)Gal(b1-4)GlcNAc(b1-2)Man(a1-6)]Man(b1-4)GlcNAc(b1-4)[Fuc(a1-6)]GlcNAc
# In short: as §1
# [4] = molecular target: GlcNAc(b1-3)Gal(b1-4)GlcNAc(b1-3)Gal(b1-4)GlcNAc(b1-3)Gal(b1-4)GlcNAc(b1-2)Man(a1-3)[GlcNAc(b1-3)Gal(b1-4)GlcNAc(b1-3)Gal(b1-4)GlcNAc(b1-3)Gal(b1-4)GlcNAc(b1-2)Man(a1-6)]Man(b1-4)GlcNAc(b1-4)[Fuc(a1-6)]GlcNAc
# In short: as §1
# [5] = molecular target: GlcNAc(b1-3)Gal(b1-4)GlcNAc(b1-3)Gal(b1-4)GlcNAc(b1-3)Gal(b1-4)GlcNAc(b1-2)[GlcNAc(b1-3)Gal(b1-4)GlcNAc(b1-3)Gal(b1-4)GlcNAc(b1-3)Gal(b1-4)GlcNAc(b1-6)]Man(a1-6)[GlcNAc(b1-3)Gal(b1-4)GlcNAc(b1-3)Gal(b1-4)GlcNAc(b1-3)Gal(b1-4)GlcNAc(b1-2)Man(a1-3)]Man(b1-4)GlcNAc(b1-4)[Fuc(a1-6)]GlcNAc
# In short: as §1
# GlcNAc(b1-4)GlcNAc = molecular target: GlcNAc(b1-4)GlcNAc
# In short: as §1
# [6] = molecular target: GlcNAc(b1-4)GlcNAc(b1-4)GlcNAc(b1-4)GlcNAc(b1-4)GlcNAc
# In short: as §1
# [7] = molecular target: GlcNAc(b1-4)GlcNAc(b1-4)GlcNAc(b1-4)GlcNAc(b1-4)GlcNAc(b1-4)GlcNAc
# In short: as §1
# [8] = molecular target: Kdn(a2-3)Gal(b1-4)[Fuc(a1-3)]GlcNAc
# In short: as §1
# [9] = molecular target: Man(a1-2)Man(a1-3)[Man(a1-2)Man(a1-6)]Man(a1-6)[Man(a1-2)Man(a1-2)Man(a1-3)]Man(b1-4)GlcNAc(b1-4)GlcNAc
# In short: as §1
# [10] = molecular target: Man(a1-2)Man(a1-6)[Man(a1-3)]Man(a1-6)[Man(a1-2)Man(a1-2)Man(a1-3)]Man(b1-4)GlcNAc(b1-4)GlcNAc
# In short: as §1
# [11] = molecular target: Neu5Ac(a2-3)Gal(b1-3)GalNAc
# In short: as §1
# [12] = molecular target: Neu5Ac(a2-3)Gal(b1-3)GlcNAc(b1-2)Man(a1-3)[Neu5Ac(a2-3)Gal(b1-3)GlcNAc(b1-2)Man(a1-6)]Man(b1-4)GlcNAc(b1-4)GlcNAc
# In short: as §1
# [13] = molecular target: Neu5Ac(a2-3)Gal(b1-4)GlcNAc(b1-2)Man
# In short: as §1
# [14] = molecular target: Neu5Ac(a2-3)Gal(b1-4)GlcNAc(b1-2)Man(a1-3)[Neu5Ac(a2-3)Gal(b1-4)GlcNAc(b1-2)Man(a1-6)]Man(b1-4)GlcNAc(b1-4)[Fuc(a1-6)]GlcNAc
# In short: as §1
# [15] = molecular target: Neu5Ac(a2-3)Gal(b1-4)GlcNAc(b1-3)Gal(b1-4)GlcNAc(b1-2)Man(a1-3)[Neu5Ac(a2-3)Gal(b1-4)GlcNAc(b1-3)Gal(b1-4)GlcNAc(b1-2)Man(a1-6)]Man(b1-4)GlcNAc(b1-4)GlcNAc
# In short: as §1
# [16] = molecular target: Neu5Ac(a2-3)Gal(b1-4)GlcNAc(b1-6)[Gal(b1-3)]GalNAc
# In short: as §1
# [17] = molecular target: Neu5Ac(a2-3)Gal(b1-4)[Fuc(a1-3)]GlcNAc
# In short: as §1
# [18] = molecular target: Neu5Ac(a2-3)Gal6S(b1-4)[Fuc(a1-3)]GlcNAc
# In short: as §1
# [19] = molecular target: Neu5Ac(a2-6)Gal(b1-4)GlcNAc(b1-2)Man(a1-3)[Gal(b1-4)GlcNAc(b1-2)Man(a1-6)]Man(b1-4)GlcNAc(b1-4)GlcNAc
# In short: as §1
# [20] = molecular target: Neu5Ac(a2-6)Gal(b1-4)GlcNAc(b1-2)Man(a1-3)[Neu5Ac(a2-3)Gal(b1-4)GlcNAc(b1-2)Man(a1-6)]Man(b1-4)GlcNAc(b1-4)GlcNAc
# In short: as §1
# [21] = molecular target: Neu5Ac(a2-6)Gal(b1-4)GlcNAc(b1-2)Man(a1-6)[Man(a1-3)]Man(b1-4)GlcNAc(b1-4)GlcNAc
# In short: as §1
# [22] = molecular target: Neu5Ac(a2-6)Gal(b1-4)GlcNAc(b1-3)Gal(b1-4)GlcNAc(b1-3)GalNAc
# In short: as §1
# [23] = molecular target: Neu5Ac(a2-8)Neu5Ac(a2-3)[Gal(b1-3)GalNAc(b1-4)]Gal(b1-4)Glc
# In short: as §1
binder,measurement,setting,value
B1,glycan array binding signal (z-score),Gal3S6S(b1-4)GlcNAc6S,1.29
same,glycan array binding signal (z-score),Gal6S(b1-4)Glc,1.36
same,glycan array binding signal (z-score),Gal6S(b1-4)GlcNAc6S,0.203
same,glycan array binding signal (z-score),Glc(b1-6)Glc,0.495
same,glycan array binding signal (z-score),[1],-0.415
same,glycan array binding signal (z-score),[2],-0.423
same,glycan array binding signal (z-score),[3],-0.332
same,glycan array binding signal (z-score),[4],-0.455
same,glycan array binding signal (z-score),[5],-0.347
same,glycan array binding signal (z-score),GlcNAc(b1-4)GlcNAc,-0.292
same,glycan array binding signal (z-score),[6],4.22
same,glycan array binding signal (z-score),[7],3.44
same,glycan array binding signal (z-score),[8],-0.371
same,glycan array binding signal (z-score),[9],-0.264
same,glycan array binding signal (z-score),[10],1.09
same,glycan array binding signal (z-score),[11],1.62
same,glycan array binding signal (z-score),[12],-0.163
same,glycan array binding signal (z-score),[13],-0.023
same,glycan array binding signal (z-score),[14],-0.174
same,glycan array binding signal (z-score),[15],-0.297
same,glycan array binding signal (z-score),[16],-0.331
same,glycan array binding signal (z-score),[17],-0.199
same,glycan array binding signal (z-score),[18],0.273
same,glycan array binding signal (z-score),[19],-0.354
same,glycan array binding signal (z-score),[20],-0.42
same,glycan array binding signal (z-score),[21],-0.302
same,glycan array binding signal (z-score),[22],-0.379
same,glycan array binding signal (z-score),[23],1.55
